Experimental findings from article PMC5540273 (PLoS ONE, 2017) are described below.

Molecules are shown by their SMILES.

Settings in all cases: concentration: 1 μM,replicates: in singlicate; n = 1
The subject of test [1] is CDC2L2.
Test [2] deals with T1, CDC2L5.
T1 construct: gene CDK13

Test [3] relates to T2, CDK11.
T2 construct: gene CDK19

The subject of test [4] is CDK2.
Test [5] deals with CDK3.
The subject of test [6] is CDK4-cyclinD1.
The subject of test [7] is CDK4-cyclinD3.
Test [8] deals with CDK4.
Test [9] has as its system CDK5.
The test system of test [10] is CDK7.
Test [11] relates to CDK8.
The subject of test [12] is CDK9.
Test [13] has as its system CDKL1.
In test [14] the test system is CDKL2.
Test [15] has as its system CDKL3.
Test [16] relates to CDKL5.
The test system of test [17] is CHEK1.
Test [18] deals with CHEK2.
Test [19] relates to CIT.
Test [20] deals with CLK1.
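Further: KINOMEscan kinase panel screen.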

Regarding `Cc1ccc2c(-c3ccnc(Nc4ccc(C(F)(F)F)cc4)n3)cnn2n1` [GW819776], the “%Inh” value is 0% in test [1]; 0% in test [2]; 0% in test [3]; 15% in test [4]; 13% in test [5]; 0% in test [6]. Besides, the “%Inh” value is 0% in test [7]; 16% in test [8]; 0% in [9]; 47% in test [10]; 36% in test [11]; 23% in test [12]. Moreover, the “%Inh” value came to 39% in test [13]; 69% in [14]; 77% in test [15]; 61% in test [16]; 0% in test [17]; 0% in test [18]. Further, the “%Inh” value in test [19] is on record as 19%; in test [20] it was 83%.

On to `CCNCC(Cc1ccccc1)NC(=O)c1cc(Br)c(-c2ccnc3[nH]ccc23)s1.Cl.Cl` (stereo not shown) [GSK1383280], for which the “%Inh” value in test [1] came to 22%; in test [2], 0%; in test [3] it was 39%; in [4], 0%; in [5], 12%; in test [6], 0%. Moreover, the “%Inh” value in [7] came out at 6%; in test [8], 0%; in test [9] it was 0%; in [10], 24%; in test [11], 0%; in test [12] it was 19%. The “%Inh” value was found to be 17% in test [13]; 0% in test [14]; 0% in test [15]; 0% in [16]; 20% in [17]; 42% in [18]. For the same compound, the “%Inh” value turned out to be 73% in test [19] and 59% in test [20].

Consider `CC(C(=O)NC1CCN(c2ccnc(Nc3ccc(F)cc3)n2)C1)c1ccc(Cl)cc1` (stereo not shown) [GSK1379713], for which the “%Inh” value in test [1] is recorded as 0%; in test [2] it was 0%; in [3], 6%; in test [4] it was 0%; in [5] it was 23%; in [6], 0%. For the same compound, the “%Inh” value in test [7] turned out to be 0%; in [8], 0%; in test [9], 0%; in test [10], 0%; in [11], 23%; in test [12], 0%. Moreover, the “%Inh” value in test [13] is listed as 0%; in test [14], 1%; in test [15], 0%; in test [16], 0%; in test [17], 15%; in test [18] it was 0%. Moreover, the “%Inh” value in test [19] was determined as 28%; in test [20] it was 15%.

For the compound `C[C@@H](Oc1cc(-n2cnc3ccc(-c4ccncc4)cc32)sc1C(N)=O)c1ccccc1Cl` [GSK483724], the “%Inh” value in [1] came out at 7%; in [2], 0%; in [3], 73%; in [4], 30%; in [5], 36%; in [6] it was 0%. Moreover, the “%Inh” value is 0% in test [7]; 27% in test [8]; 1% in test [9]; 0% in test [10]; 57% in test [11]; 3% in test [12]. In addition, the “%Inh” value is listed as 16% in [13]; 78% in test [14]; 32% in [15]; 0% in test [16]; 0% in test [17]; 0% in test [18]. For the same compound, the entries for the “%Inh” value in test [19] and in test [20] were 98.8% and 98.2%, respectively.

On to `CS(=O)(=O)Nc1ccc(-c2ccnc3[nH]ccc23)cc1` [GSK993273], for which the “%Inh” value in [1] was determined as 0%; in test [2] it was 0%; in [3], 45%; in test [4], 0%; in test [5], 15%; in test [6] it was 0%. Further, the “%Inh” value stood at 0% in test [7]; 0% in [8]; 0% in [9]; 37% in [10]; 18% in test [11]; 0% in test [12]. The “%Inh” value in [13] is recorded as 0%; in test [14], 19%; in test [15] it was 0%; in [16] it was 0%; in [17], 0%; in [18] it was 0%. Besides, the results for the “%Inh” value in test [19] and in [20] were 57% and 96.7%, respectively.
